# Compound activity (PubChem)
# PNC assembly inh: perinucleolar compartment assembly inhibition | PC3M PTB-GFP, PNC prevalence imaging, 16 h; stronger effect = lower value | activity change (PNC), negative = inhibition, % at 10 µM | 140,000 compounds, 3.1% hits;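 active = readout at or below -70, meaning at least 70% loss of cells showing the perinucleolar compartment, a nuclear body marking cancer cells; inconclusive = readout between -30 and a set limit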;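 note: plate controls were DMSO wells for no effect and camptothecin positive control wells for full effect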
#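 PC3M cells stably expressing PTB-GFP, 750–1000 cells/well, treated 16 h at 37 °C with compound (23 nl of library stock), in duplicate. After paraformaldehyde fixation and Hoechst stain, imaged at 20x; PNC prevalence scored by image analysis.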
# ALDH1A1 inh: blocks purified human ALDH1A1 activity | P00352 | Purified ALDH1A1, NADH fluorescence, propionaldehyde substrate | Potency, µM (highest dose often 75.3 µM), without a hit: at the highest dose activity, negative = inhibition, usual class: inhibitors | 220,000 compounds, 7.3% hits | AID 1030;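 note: potency is the fitted concentration of half-maximal effect; plate controls were no enzyme wells and a reference inhibitor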
# Target sequence (P00352 whole entry, looked up): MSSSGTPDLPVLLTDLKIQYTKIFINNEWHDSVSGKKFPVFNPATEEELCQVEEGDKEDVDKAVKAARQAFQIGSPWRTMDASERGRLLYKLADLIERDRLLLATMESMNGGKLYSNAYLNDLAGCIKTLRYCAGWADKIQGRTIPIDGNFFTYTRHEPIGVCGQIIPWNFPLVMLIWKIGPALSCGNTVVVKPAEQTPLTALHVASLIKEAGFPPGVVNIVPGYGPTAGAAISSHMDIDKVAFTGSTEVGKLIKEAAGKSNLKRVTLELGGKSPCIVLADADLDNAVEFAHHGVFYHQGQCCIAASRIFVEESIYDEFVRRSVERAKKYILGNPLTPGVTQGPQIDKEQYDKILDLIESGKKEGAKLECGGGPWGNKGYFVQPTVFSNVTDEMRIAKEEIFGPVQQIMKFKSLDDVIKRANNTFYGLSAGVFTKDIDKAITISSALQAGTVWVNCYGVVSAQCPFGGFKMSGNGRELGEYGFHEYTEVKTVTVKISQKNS
# KDM4E inh: JMJD2E (human) inhibition | B2RXH2 | JMJD2E catalytic domain, FDH-coupled NADH fluorescence (FDH is formaldehyde dehydrogenase) | Potency, µM (doses to about 57.1 µM), without a hit: at the top dose activity change, negative = inhibition, hits mostly inhibitors | 230,000 compounds, 1.6% hits | AID 2147;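 note: potency is the fitted concentration of half-maximal effect; 0% = wells with enzyme and -100% = buffer wells without enzyme; nearly all actives have a fitted effect of over 50% in size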
# HPGD inh: HPGD (human) dehydrogenase inhibition; Potency, µM, inactives show at the highest dose activity change, negative = inhibition, usual class: inhibitors; AID 894; purified HPGD, NADH fluorescence kinetic, PGE2 substrate; 150,000 compounds, 4.3% hits; note: potency is the fitted concentration of half-maximal effect
#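 NADH formation kinetics: reaction with 30 uM PGE2 and 1 mM NAD+ (final), 20 nM enzyme, Tris-HCl pH 8 with Tween 20, after 15 min compound preincubation at room temperature. Fluorescence change, last versus first of five reads.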
# * hit, by the source's call; ? = inconclusive; . = no result given; [ ] = remark or other dose. Rows were chosen to be rich in hits. Some 11% of all compounds tested hit in one or more screens of this group. Unless noted, calls come from the whole dose curve; as a rule, active = well fitted inhibition curve with a large enough effect (not every such curve was filed as active); inconclusive = small, poorly fitted or top-dose-only effect, or another doubt; inactive = no such curve, though single readings can be large or run the other way. Unless noted, % is set by controls: 0 for no effect and ±100 for the full control effect.
SMILES,PNC assembly inh,ALDH1A1 inh,KDM4E inh,HPGD inh
c1cncc(-c2nc(NCCCn3ccnc3)c3ccccc3n2)c1,.,6%,-2%,.
O=C(C1CC(c2ccccc2O)=NO1)N1CCc2ccccc2C1 (stereo unspecified),21,-3%,1%,16µM*
CCOC(=O)CNS(=O)(=O)c1ccc(C)cc1,-113*,12%,1%,-3%
COC(=O)NC(CC(C)=O)c1ccccc1 (stereo unspecified),.,21%[13.5 µM],.,.
S=c1[nH]nc(C2CCCCC2)n1/N=C/C=C/c1ccccc1,64,3%,2%,18µM*
CCN(Cc1ccccc1)C(=O)CSc1nncn1C,.,32µM*,-3%,.
NC(=O)C(=O)O,.,-3%,-8%,-5%
COC(=O)c1ccc(Oc2nc(NC(C)(C)C)nc(N3CCOCC3)n2)cc1,.,-1%,3%,.
CC(C)(C)OC(=O)NCCCC1=CC2=CC(=O)C(C)(OC(=O)C3CCCC3)C(=O)C2=CO1 (stereo unspecified),.,12%,-3%,-11%
Cc1ccc(-n2c(C)cc(C(=O)CN3CCCCC3)c2C)cc1,?,-24%,-21%,13µM*
Oc1ccccc1/C=N/Nc1nccnc1Cl,-88*,3%,25µM*,-4%
Cc1ccc(CSCCNC(=O)/C=C/c2ccccc2Cl)cc1,-23,4.5µM*,-7%,8.9µM*
CCOC(=O)CC/C(C)=N\N=C1\SC(CC(=O)O)C(=O)N1c1ccccc1 (stereo unspecified),.,.,43%,.
Cc1ccc(Nc2c([N+](=O)[O-])c(=O)n(C)c3ccccc23)cc1C,4,8.9µM*,6%,-11%
CCN(CC)CCNC(=O)c1ccc2c(=O)n(C3CCCC3)c(=S)[nH]c2c1,?,?,-3%,-16%
CN(C)/C=C/C(=O)c1nnn(C2CCCCC2)c1NC1CCCCC1,21,14µM*,7%,-21%
NNc1nc2ccc(Cl)cc2s1,46,35µM*,?,-17%
NC(=O)NCc1cccs1,.,10%,8%,.
CCC(C)(C(=O)NC1CCCC1)N(Cc1cccs1)C(C)=O (stereo unspecified),-100*,2%,-2%,-9%
CCCCC/C=C\C[C@@H]1O[C@H]1C(O)/C=C\C/C=C\CCCC(=O)O (stereo partly specified),.,18%,2%,-2%
COc1c(O)cc2c(c1O)C1OC(CO)C(O)[C@H](O)[C@H]1OC2=O (stereo partly specified),.,4%,7%,-12%
Cc1nc2ccc(Cl)cn2c1C(=O)NN,.,2µM*,6%,.
CCC(C)Sc1nc2c(c(=O)[nH]c(=O)n2C)n1CC(O)COc1ccccc1C (stereo unspecified),-28,14µM*,?,40µM*
N#CC(C(=O)OC1CCCCC1)c1nc2ccccc2nc1N1CCOCC1 (stereo unspecified),11,1%,4%,-15%
FC(F)(F)c1nc(=S)c2ccccc2[nH]1,.,8.9µM*,10µM*,.
SMILES,PNC assembly inh,ALDH1A1 inh,KDM4E inh,HPGD inh
COc1ccc(COc2ccsc2C(=O)Nc2ccc(Cl)cc2)cc1,-86*,-5%,?,-10%
Cc1nc(C(=O)O)nn1-c1cc(Cl)ccc1Cl,.,11%,-7%,.
O=C(NCC1CCCO1)c1cc(-c2ccc(Cl)cc2Cl)on1 (stereo unspecified),29,?,6%,8.9µM*
CCN(CC)S(=O)(=O)c1ccc(NC2c3ccccc3C(=O)N2CCN2CCOCC2)cc1 (stereo unspecified),-12,0.2µM*,1%,-11%
O=C(NNC(=S)NCc1ccco1)c1cccs1,28,?,-8%,.
COc1ccc(NS(=O)(=O)c2ccc(N3CCCC3)c(NC(=S)Nc3cccc(S(=O)(=O)N(C)C)c3)c2)cc1,?,3.2µM*,-4%,3.2µM*
Cc1c(C(=O)N2CCCC2)sc(NC(=O)c2ccccc2)c1C#N,21,2%,-8%,?
CN(C)c1ccc(N=Cc2nc(-c3ccccc3)oc2OC(=O)c2ccccc2)cc1,27,-11%,6%,-13%
COc1cc(/C=C2/CC/C(=C/c3ccc(O)c(OC)c3)C2=O)ccc1O,.,.,11µM*,.
O=C(c1cnn2c(C(F)(F)F)cc(-c3ccc4c(c3)OCO4)nc12)N1CCCC1,14,0%,-6%,4.5µM*
O=C(/C=C/c1ccccc1)OC1CC(O)C2(O)C=CO[C@@H](OC3OC(CO)C(O)C(O)C3O)C12 (stereo partly specified),.,-2%,?,-15%
CCOc1ccc(NS(=O)(=O)c2ccc3[nH]cc(C(=O)NCCOC)c(=O)c3c2)cc1,26,6%,-8%,-8%
CC/C=C\C[C@H](O)/C=C/C=C\C/C=C\C/C=C\CCCC(=O)O,.,4%,1%,-5%
O/N=C/c1ccccc1Oc1ccccc1,-22,?,8%,16µM*
CC(C)(C)c1ccc(-c2csc(NNC3=NCCCCC3)n2)cc1,31,-15%,8%,-13%
CCOC(=O)c1nn(-c2cccc(Cl)c2)c(C)c1C(C)=O,38,?,4%,-3%
CCC1=NC(c2ccccc2Cl)N(O)C1(C)C (stereo unspecified),-19,8%,-7%,-1%
COc1ccc(-n2c(C)cc(C(=O)CN3C(=O)c4ccccc4C3=O)c2C)cc1,?,?,2%,-11%
CN(C)S(=O)(=O)c1cccc(NC(=O)c2ccc(Sc3nncn3C)c([N+](=O)[O-])c2)c1,.,0.56µM*,-7%,.
O=C(Nc1nnc(Cc2ccc(Cl)cc2)s1)C1CCCO1 (stereo unspecified),.,14µM*,-7%,.
Cn1c(=O)cc(SCC(=O)NCC2CCCO2)c2ccc(Cl)cc21 (stereo unspecified),-11,-8%,?,14µM*
O=C(NCCCN1CCOCC1)C(=O)N/N=C/c1ccccc1O,.,.,11µM*,.
c1ccc2c(c1)Cn1nnnc1-2,-16,7%,0%,-17%
O=C(CCN1CCN(c2ccccc2)CC1)N/N=C/c1ccc(O)c(O)c1O,.,4µM*,-6%,.
O=C(O)c1nnsc1-c1ccc(-c2snnc2C(=O)O)cc1,.,4µM*,.,-22%
SMILES,PNC assembly inh,ALDH1A1 inh,KDM4E inh,HPGD inh
COc1cc(/C=N/Nc2ccccc2[N+](=O)[O-])cc(OC)c1O,.,-2%,5%,.
CC(C)CCN=Cc1c(O)n(-c2ccccc2)c(=O)c2ccccc12,?,-11%,?,-13%
CN(C)CCCNc1cc(O)c2c(c1O)C(=O)c1ccccc1C2=O,.,-7%[13.5 µM],.,-7%
Cc1cc2nc(C)n(CCCNC(=O)Nc3cccc4ccccc34)c2cc1C,?,-7%,?,-15%
O=C(COC(=O)c1ccccc1Nc1ccc(SC(F)F)cc1)NCc1ccco1,25,-7%,?,14µM*
CCN1C(=S)SC(=O)C1=C1C=C(C)N(CCO)C(C)=C1,?,16µM*,-12%,?
